BAZ2B block: inhibitors of human BAZ2B bromodomain | AID 504333 | Q9UIF8 | Potency, µM (series often up to 114 µM), for inactives: at the highest dose activity change, negative = inhibition, actives largely listed as inhibitors | AlphaScreen BAZ2B-H3K14Ac peptide displacement | 360,000 compounds, 4.4% hits; note: % is set by controls: 0 for no effect and ±100 for the full control effect; nearly all actives have a fitted effect of over 60% in size
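Complex of BAZ2B and biotin-H3K14Ac (50 nM apiece) forms over 30 min at RT, then faces library compounds up to 110 uM for another 30 min; AlphaScreen beads added, 20 min dark incubation, luminescence read.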
JMJD2A Tudor: blocks the human JMJD2A Tudor domain; O75164; AlphaScreen JMJD2A-Tudor / H3K4me3 peptide binding; Potency, µM (top dose mostly 114 µM), without a hit: top-dose activity change, negative = inhibition, usual class: inhibitors; 390,000 compounds, 4.4% hits; note: % is set by controls: 0 for no effect and ±100 for the full control effect; nearly all actives have a fitted effect of over 50% in size
Target sequence (O75164 whole entry, looked up, the tested form may be a part): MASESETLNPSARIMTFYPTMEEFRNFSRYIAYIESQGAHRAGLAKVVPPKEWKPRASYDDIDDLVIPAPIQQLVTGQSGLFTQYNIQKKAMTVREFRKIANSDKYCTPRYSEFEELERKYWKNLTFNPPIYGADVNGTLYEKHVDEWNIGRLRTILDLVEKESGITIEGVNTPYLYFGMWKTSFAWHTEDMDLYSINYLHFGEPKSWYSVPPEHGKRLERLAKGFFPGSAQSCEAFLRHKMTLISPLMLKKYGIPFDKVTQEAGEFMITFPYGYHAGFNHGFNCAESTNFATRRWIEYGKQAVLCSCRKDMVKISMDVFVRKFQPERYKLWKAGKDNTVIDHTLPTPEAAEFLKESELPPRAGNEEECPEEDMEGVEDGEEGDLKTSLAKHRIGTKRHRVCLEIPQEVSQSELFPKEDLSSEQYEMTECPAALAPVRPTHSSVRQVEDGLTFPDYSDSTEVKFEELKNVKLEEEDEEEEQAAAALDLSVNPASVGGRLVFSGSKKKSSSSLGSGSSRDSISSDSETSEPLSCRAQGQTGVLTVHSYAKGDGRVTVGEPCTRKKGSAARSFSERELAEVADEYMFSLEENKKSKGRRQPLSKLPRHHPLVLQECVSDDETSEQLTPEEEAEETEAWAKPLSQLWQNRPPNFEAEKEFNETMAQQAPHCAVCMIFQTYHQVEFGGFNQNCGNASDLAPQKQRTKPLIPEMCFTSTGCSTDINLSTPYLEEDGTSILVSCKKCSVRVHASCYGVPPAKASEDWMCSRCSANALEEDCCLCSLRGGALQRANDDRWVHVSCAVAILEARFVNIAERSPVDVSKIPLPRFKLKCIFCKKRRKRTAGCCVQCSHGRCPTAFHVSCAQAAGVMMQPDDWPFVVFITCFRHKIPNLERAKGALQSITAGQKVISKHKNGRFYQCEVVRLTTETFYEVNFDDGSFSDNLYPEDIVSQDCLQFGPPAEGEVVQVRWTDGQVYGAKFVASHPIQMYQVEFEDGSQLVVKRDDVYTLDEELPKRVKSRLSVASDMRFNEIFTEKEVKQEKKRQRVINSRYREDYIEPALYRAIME
G9a inh: blocks human histone lysine methyltransferase G9a. Potency, µM (titrated, usually from 102 µM), inactives show at the highest dose activity, negative = inhibition, hits mostly inhibitors. 350,000 compounds, 8.8% hits. Q96KQ7. G9a H3K9 monomethylation, AlphaScreen, 2 h; note: % is set by controls: 0 for no effect and ±100 for the full control effect; nearly all actives have a fitted effect of over 75% in size
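Step 1: enzyme (final 20 nM) with compound, 15 min RT. Step 2: substrate peptide 500 nM and SAM 20 uM, 2 h RT. Step 3: anti-H3K9me1 antibody and AlphaScreen beads, 10 min, then plate read.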
Sfp inh: blocks B. subtilis Sfp PPTase activity. Q9F4F7. Biochemical Sfp PPTase activity, qHTS. Potency, µM, for the others: largest response in the series, negative = inhibition, usual class: inhibitors. 310,000 compounds, 3.5% hits;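 note: the enzyme is Sfp with the accession as filed and its product quenches rhodamine fluorescence; 0% = enzyme reaction without inhibitor and -100% = no enzyme wells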
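Step 1, compound plus 15 nM Sfp-PPTase, 15 min, room temperature. Step 2, add rhodamine-CoA (5 uM) and BHQ-2-YbbR (12.5 uM). Step 3, read 525/598 nm fluorescence at 0 and 30 min.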
HP1b binding inh: inhibitors of HP1-beta chromodomain binding to methylated histone tails | AlphaScreen HP1-beta / biotin-H3K9me3 peptide binding | 390,000 compounds, 0.56% hits | Potency, µM (doses to about 114 µM), without a hit: top-dose activity change, negative = inhibition, actives largely listed as inhibitors; note: nearly all actives have a fitted effect of over 70% in size
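AlphaScreen: HP1-beta (50 nM) preformed 30 min with biotin-H3(1-18)K9me3 peptide (50 nM) in PBS pH 7.4, 0.01% Tween-20. Compound added for 30 min at RT, then streptavidin donor/nickel chelate acceptor beads (10 ug/mL) for 30 min.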
L3MBTL1 block: inhibitors of human L3MBTL1; Q9Y468; Potency, µM (top dose mostly 57.1 µM), for the others: at the highest dose activity, negative = inhibition, actives largely listed as inhibitors; AID 485360; AlphaScreen L3MBTL1–H3K9me1 peptide binding; 230,000 compounds, 0.66% hits; note: % is set by controls: 0 for no effect and ±100 for the full control effect; nearly all actives have a fitted effect of over 60% in size
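Read-out is AlphaScreen signal from streptavidin donor and nickel chelate acceptor beads (10 ug/mL final each) bridging L3MBTL1 (50 nM) and biotinylated K9-monomethylated H3(1-15) peptide (75 nM), after 30 min compound exposure at room temperature.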
Numbers without * were called inactive; u = inconclusive; x = no result given; [ ] = dose if it differs, or a comment. Rows were chosen to be rich in hits. Some 12% of all compounds tested hit in one or more screens of this group. Calls come from the whole dose curve; as a rule, active = well fitted curve in the direction sought with a large enough effect; inconclusive = small, poorly fitted or top-dose-only effect, or another doubt; inactive = no such curve, though single readings can be large; an effect the other way counts as inactive or inconclusive. Potency is the fitted concentration of half-maximal effect.

SMILES	BAZ2B block	JMJD2A Tudor	G9a inh	Sfp inh	HP1b binding inh	L3MBTL1 block
COc1ccc(CCCn2ncc3c2nc(N)n2nc(-c4ccco4)nc32)cc1	x	x	u	6.9%	x	x
CCOc1ccc(-n2c(-c3ccc(Br)cc3)c[n+]3c2CCCCC3)cc1	x	-13.9%	1.12µM*	5.7%	7.3%	x
COc1cc(/C=N/NC(=O)c2cc(O)cc(O)c2)ccc1OC(=O)c1ccccc1	11.2µM*	22.4µM*	8.91µM*	-12.0%	28.2µM*	x
CCN(CC)S(=O)(=O)c1cccc(N=Nc2sc(N)nc2C)c1	11.2µM*	35.5µM*	39.8µM*	-2.0%	u	x
O=C(N=C1N=C2C=CC(Br)=CN2Cc2ccccc21)c1ccc([N+](=O)[O-])cc1[N+](=O)[O-]	-23.4%	u	50.1µM*	0.0%	-8.6%[57 µM]	-13.9%
Cc1nn2c3c(cnc2c1-c1ccccc1)C(=O)CCC3	8.2%	-4.7%	15.7%[59 µM]	4.6%	56.2%	3.2%
COc1ccc(CN2CCN(C(C)C(=O)N(C)Cc3cccc(F)c3)CC2)cc1OC (configuration not stated)	17.8µM*	4.47µM*	2µM*	u	u	x
COc1ccc(CNc2ccccc2)cc1Br	23.1%	-7.3%	-4.6%[59 µM]	-11.4%	49.2%	-3.1%
COc1cccc(C2c3[nH]c4ccccc4c3CCN2Cc2cccn2-c2ncccn2)c1 (configuration not stated)	u	u	39.8µM*	1.7%	u	-7.8%
CCN1CCN(C(=O)C(=O)c2cn(CC(=O)N3CCCC3)c3ccccc23)CC1	-4.9%	-14.6%	-4.8%	6.0%	24.1%	x
Cc1cc(C)c(C#N)c(SCC(=O)Nc2cccc(S(=O)(=O)N3CCCC3)c2)n1	-2.9%	-8.2%	50.1µM*	x	41.8%	4.5%
CS(=O)(=O)Nc1nnc(SCC(=O)N(c2ccccc2)c2ccccc2)s1	-30.9%	-12.8%	50.1µM*	4.7%	24.7%	12.8%
Cc1noc(C)c1-c1ccc2ncnc(NC3CCCc4ccccc43)c2c1 (configuration not stated)	x	-33.8%	x	-13.5%	x	x
Oc1ccccc1N=Cc1sc2ccccc2c1Cl	u	-26.8%	u	56.2µM*	u	-1.1%
O=C(Cn1c(=O)n2nc(-c3cccc(F)c3)nc2c2ccccc21)N1CCN(c2ccccc2F)CC1	25.7%	-13.6%	-3.1%[59 µM]	x	58.8%	x
CCN1CCN(c2cc(C)c3cc(NC(=S)N(C)Cc4ccccc4)ccc3n2)CC1	-32.9%	u	u	7.2%	13.4%	x
Cc1ccccc1OCC(=O)Nc1ccc(C(=O)OCc2cc(=O)n3ccsc3n2)cc1	-24.0%	-4.0%	14.9%[59 µM]	x	12.6%	x
COc1ccc2c(c1)c(=O)c(C(=O)c1ccccc1)cn2CC(=O)Nc1ccc2c(c1)OCO2	u	-13.6%	u	x	21.4%	x
CC[C@]1(O)C[C@H]2CN(CCc3c([nH]c4ccccc34)[C@@](C(=O)OC)(c3cc4c(cc3OC)N(C=O)[C@H]3[C@@](O)(C(=O)OC)[C@H](OC(C)=O)[C@]5(CC)C=CCN6CC[C@]43[C@@H]65)C2)C1	x	x	u	16.1%	x	x
Cc1ccc2nc(SCc3nc4ccccc4c(=O)[nH]3)[nH]c2c1	-17.1%	u	39.8µM*	44.7µM*	2.1%	4.8%
COc1ccccc1-n1c(CNC(=O)c2ccc(S(=O)(=O)N3CCCCC3)cc2)n[nH]c1=S	-15.7%	8.91µM*	22.4µM*	2.5%	19.5%	x
CC(C)OC(=O)[C@@H]1CC[C@H](C)[C@@H](CCCC=O)O1	x	x	x	12.5%	x	x
O=C(NC1CCCCCC1)C(=S)N1CCOCC1	u	79.4µM*	u	15.8µM*	u	1.0%
O=C(COc1ccc(Cl)cc1Cl)NCc1ccco1	-36.1%	-23.3%	56.2µM*	9.4%	10.8%	-5.3%
Cc1noc(C)c1-c1nccc(NCc2ccccc2)n1	x	x	-49.4%[0.501 µM]	u	x	x
SMILES	BAZ2B block	JMJD2A Tudor	G9a inh	Sfp inh	HP1b binding inh	L3MBTL1 block
COc1ccc(N2CCN(C(=O)CCNC(=O)c3ccc(C(C)(C)C)cc3)CC2)cc1	u	u	44.7µM*	12.5%	-15.6%	-24.0%
Cn1c(=O)[nH]c(=O)c2c1nc(N1CCCC1)n2CC(O)COc1ccccc1 (configuration not stated)	8.6%	-15.9%	-13.5%	-19.6%	17.8%	x
CC(/C=C1\SC(=S)N(C(C(=O)O)c2ccccc2)C1=O)=C\c1ccccc1 (configuration not stated)	u	u	x	-11.7%	12.6%	-4.3%
CN(Cc1nc2ccccc2[nH]1)C(=O)C1CCC(=O)N(CCc2cccc(F)c2)C1 (configuration not stated)	-13.5%	-10.9%	-5.4%	16.0%	7.2%	x
COc1ccccc1NC(=O)CN(c1cc(C)cc(C)c1)S(=O)(=O)c1c(C)[nH]c(=O)[nH]c1=O	-12.8%	-8.4%	1.9%[59 µM]	x	57.4%	x
Nc1c(-c2nc(-c3ccccc3)cs2)c2ccccn2c1C(=O)c1ccc2c(c1)OCO2	6.7%	2.3%	0.3%[59 µM]	x	38.2%	x
CCN(c1ccccc1)S(=O)(=O)c1nnc(NC(=O)C(C)Oc2ccccc2)s1 (configuration not stated)	u	u	u	x	-36.2%	x
Cc1cc(NC(=O)COc2ccccc2C)ccc1NC(=O)c1cccs1	7.5%	-10.2%	79.4µM*	22.7%	9.0%	x
COc1ccc(O[C@H]2C=C[C@@H](c3ccccc3)O[C@@H]2COC(=O)CC/C(C)=N/OC[C@@H](O)[C@H]2O[C@@H]3OC(C)(C)O[C@@H]3[C@H]2O)cc1	u	x	79.4µM*	1.1%	x	-3.5%
COc1ccccc1-c1nc(C#N)c(N2CCC(Cc3ccccc3)CC2)o1	-1.0%	u	u	-12.8%	u	u
COc1cccc(C2C(C(=O)c3sc(C)nc3C)=C(O)C(=O)N2CCN2CCOCC2)c1 (configuration not stated)	-4.8%	u	50.1µM*	-16.7%	22.6%	-1.7%
Oc1ccccc1N=N/C(=N/Nc1ccccc1O)c1ccccc1	u	-34.8%	6.9%[2.33 µM]	x	-1.9%	-9.4%
O=C(O)c1ccc(CSc2nc(-c3ccccc3)cc(C(F)(F)F)n2)cc1	-2.4%	-13.9%	-3.8%	-4.3%	32.1%	-1.5%
CCOC(=O)c1ccc(-c2ccc(/C=N/NC(=O)CN(c3cccc(C)c3)S(C)(=O)=O)o2)cc1	-35.2%	-19.0%	7.94µM*	9.9%	26.1%	-9.4%
COc1ccc(-c2cc(C)nc3c(-c4ccc(OC)c(OC)c4)c(C)nn23)cc1	20µM*	28.2µM*	14.1µM*	x	-19.7%	x
CCOc1ccc(CNC(=O)CCn2c(=O)c3cccn3c3ccc(F)cc32)cc1	-11.6%	-15.5%	0.6%[59 µM]	x	31.6%	x
COCCn1c(SCC(=O)c2ccc(OC)cc2)nc2cc(C(=O)NC3CCCC3)ccc2c1=O	2.7%	11.7%	-5.3%[59 µM]	x	23.0%	x
Cc1ccnc(NC(c2ccccc2)c2ccc3cccnc3c2O)c1 (configuration not stated)	x	14.1µM*	x	x	-20.9%[57 µM]	x
COc1ccc(C(=O)/C=C/C(=O)N(CC(=O)NCCC(C)C)Cc2cccs2)c(O)c1	-21.1%	-17.5%	-29.8%	3.55µM*	-15.5%	-19.7%
O=C(O)c1ccc(NC(=S)NC(=O)c2cccnc2)cc1	-5.1%	-2.1%	79.4µM*	-27.2%	-16.1%	-3.4%
